Data from PubChem BioAssay (NCI).
The panel holds about 83,000 compounds, 20% with a hit somewhere; the sample as a whole holds those more often.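 Percent growth is the endpoint: 0 to 100 indicates growth inhibition (40 means 60% inhibition), 0 means no net growth, and negative values indicate cell death.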 The source made the active and inactive calls. Rule for the calls: active = growth percent below 10; inactive = the rest.

Each compound was assayed on MOLT-4 leukemia (assay: NCI-60 one-dose screen, 48 h (100 = growth as untreated, 0 = no growth, -100 = all killed)). Conditions: 10 µM unless noted.

Row | SMILES | growth
1 | O=c1c2c3c(sc2nc(N/N=C/c2ccc(Br)cc2)n1Cc1ccccc1)CCCC3 | 40.8% (inactive)
2 | CC(=O)O[C@]1(C(C)=O)CCC2C3C[C@H](C)C4=CC(=O)CC[C@]4(C)C3CC[C@@]21C (some centres not stated) | 81.7% (inactive)
3 | Nc1ccc2c(c1)c(N)nn2C(=O)Nc1ccc(Cc2ccccc2)cc1 | 27.8% (inactive)
4 | CN(C)CCC=C1c2ccccc2C(C)(C)c2ccccc21 | 72.9% (inactive)
5 | COc1ccc(NC(=O)CSc2nc(C)c(C(C)=O)n2-c2ccc([N+](=O)[O-])cc2)cc1 | 92.2% (inactive)
6 | COC(=O)c1c2c(c(C)[n+]([O-])c1C)C(=O)C(NCc1ccc(F)cc1)=CC2=O | -19.6% (active)
7 | Cc1c(C(=O)NC(Cc2ccccc2)C(O)C(=O)NCc2ccc(F)cc2)[nH]c2ccccc2c1=O (configuration not stated) | 93.6% (inactive)
8 | COC1=C(OC)C(=O)C(OC)=C(OC)C1=O | -24.5% (active)
9 | C[C@H](NC(=O)[C@@H]1CSSC[C@@H](NC(=O)c2nc3ccccc3cc2O)C(=O)NCC(=O)N1C)c1ccccc1 | -8.45% (active)
10 | O=S(=O)(NCCCNc1cc(-c2c(-c3cccc(O)c3)nc3sccn23)ccn1)c1cccc(Cl)c1 | 15.2% (inactive)
11 | CCOC(=O)/C=C/c1cc2cc(-c3csc4ccccc34)ccc2[nH]1 | 12.2% (inactive)
12 | Cn1cc(-c2csc(-c3ccccc3)n2)c2cccnc21 | -8.37% [100 µM] (active)
13 | O=c1[nH]nc(-c2ccccc2)c2c(-c3ccccc3)onc12 | 30.2% (inactive)
14 | Cc1ccccc1NC(=O)N/C(N)=N/c1nc(-c2cccc([N+](=O)[O-])c2)cs1 | 30.2% (inactive)
15 | COc1cc2c(cc1-c1c(C)noc1C)ncc1nc(C3CCC(F)(F)CC3)n(C3CCC(OC(F)F)CC3)c12 (configuration not stated) | 59.7% (inactive)
16 | N#C/C(=C\c1ccc(Br)cc1)n1nnc2cc(F)c(F)cc21 | 1.95% (active)
17 | CSc1n(Cc2ccc3ccccc3c2)c(C)c[n+]1Cc1ccc2ccccc2c1 | 2.39% (active)
